This note sets out measurements from the supplement of paper PMC12067093, “Discovery and optimisation of a covalent ligand for TRIM25 and its application to targeted protein ubiquitination” (Chemical Science, 2025).

About 21,000 targets were measured; listed, in parts, are those with the largest changes and a random draw of the rest.

Compound in this assay: Cc1cc(ccc1-c1ccccc1)C(=O)N1CCCN(CC1)C(=O)CCl [compound 10]
As to the kind of experiment: probe-labelled cysteine peptide fold change vs DMSO (competition) (log2 fold change); higher = less target engagement (more negative = stronger competition). The following applies: THP-1, incubation time: 4 h.
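Further: competitive profiling in live THP-1 cells: cysteine peptides tagged with an iodoacetamide desthiobiotin (IA-DTB) probe, intensity after compound treatment relative to DMSO-treated cells.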

UniProt O95696, sequence (O95696 whole entry, looked up): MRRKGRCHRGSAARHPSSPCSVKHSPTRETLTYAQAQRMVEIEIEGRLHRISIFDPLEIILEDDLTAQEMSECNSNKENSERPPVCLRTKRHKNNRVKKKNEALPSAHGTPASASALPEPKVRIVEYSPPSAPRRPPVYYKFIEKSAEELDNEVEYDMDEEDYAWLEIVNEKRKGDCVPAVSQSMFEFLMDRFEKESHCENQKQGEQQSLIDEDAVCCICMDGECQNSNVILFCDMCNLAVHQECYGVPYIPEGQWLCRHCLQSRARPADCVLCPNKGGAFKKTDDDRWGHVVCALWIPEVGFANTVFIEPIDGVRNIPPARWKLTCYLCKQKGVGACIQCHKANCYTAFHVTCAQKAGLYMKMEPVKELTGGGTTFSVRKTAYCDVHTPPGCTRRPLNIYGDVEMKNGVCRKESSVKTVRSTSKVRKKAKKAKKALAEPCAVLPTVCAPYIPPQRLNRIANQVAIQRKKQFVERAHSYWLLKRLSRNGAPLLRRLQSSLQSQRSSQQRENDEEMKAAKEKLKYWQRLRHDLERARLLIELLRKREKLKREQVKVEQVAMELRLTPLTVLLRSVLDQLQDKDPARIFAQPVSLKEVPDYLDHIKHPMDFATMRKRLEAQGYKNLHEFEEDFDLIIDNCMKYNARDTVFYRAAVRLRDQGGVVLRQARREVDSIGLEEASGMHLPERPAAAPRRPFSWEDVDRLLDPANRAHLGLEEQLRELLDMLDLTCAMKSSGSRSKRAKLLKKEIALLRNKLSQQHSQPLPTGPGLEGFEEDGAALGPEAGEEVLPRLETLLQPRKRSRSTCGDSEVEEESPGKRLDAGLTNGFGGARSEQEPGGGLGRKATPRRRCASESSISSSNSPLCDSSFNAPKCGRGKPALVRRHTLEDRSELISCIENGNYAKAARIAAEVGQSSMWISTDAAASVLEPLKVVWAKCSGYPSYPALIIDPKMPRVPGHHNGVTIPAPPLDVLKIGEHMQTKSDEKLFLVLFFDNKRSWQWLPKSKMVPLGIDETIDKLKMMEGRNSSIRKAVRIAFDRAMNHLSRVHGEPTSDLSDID
UniProt O00257, sequence (O00257 whole entry): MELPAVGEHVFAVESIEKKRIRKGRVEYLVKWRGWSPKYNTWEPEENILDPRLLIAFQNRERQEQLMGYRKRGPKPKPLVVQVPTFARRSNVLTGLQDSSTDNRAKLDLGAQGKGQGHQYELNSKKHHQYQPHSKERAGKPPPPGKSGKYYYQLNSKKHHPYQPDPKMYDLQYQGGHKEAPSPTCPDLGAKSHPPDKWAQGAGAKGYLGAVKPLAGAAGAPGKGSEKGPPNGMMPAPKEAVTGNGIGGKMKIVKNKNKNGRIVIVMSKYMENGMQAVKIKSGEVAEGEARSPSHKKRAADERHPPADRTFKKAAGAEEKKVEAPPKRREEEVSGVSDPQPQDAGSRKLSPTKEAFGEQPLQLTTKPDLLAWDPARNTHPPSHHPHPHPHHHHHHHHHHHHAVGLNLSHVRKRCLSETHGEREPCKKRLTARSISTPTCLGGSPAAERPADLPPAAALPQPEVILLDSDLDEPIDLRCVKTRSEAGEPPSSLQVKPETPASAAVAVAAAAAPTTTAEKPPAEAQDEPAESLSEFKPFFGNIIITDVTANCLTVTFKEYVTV
UniProt O95319, sequence (O95319 whole entry, looked up): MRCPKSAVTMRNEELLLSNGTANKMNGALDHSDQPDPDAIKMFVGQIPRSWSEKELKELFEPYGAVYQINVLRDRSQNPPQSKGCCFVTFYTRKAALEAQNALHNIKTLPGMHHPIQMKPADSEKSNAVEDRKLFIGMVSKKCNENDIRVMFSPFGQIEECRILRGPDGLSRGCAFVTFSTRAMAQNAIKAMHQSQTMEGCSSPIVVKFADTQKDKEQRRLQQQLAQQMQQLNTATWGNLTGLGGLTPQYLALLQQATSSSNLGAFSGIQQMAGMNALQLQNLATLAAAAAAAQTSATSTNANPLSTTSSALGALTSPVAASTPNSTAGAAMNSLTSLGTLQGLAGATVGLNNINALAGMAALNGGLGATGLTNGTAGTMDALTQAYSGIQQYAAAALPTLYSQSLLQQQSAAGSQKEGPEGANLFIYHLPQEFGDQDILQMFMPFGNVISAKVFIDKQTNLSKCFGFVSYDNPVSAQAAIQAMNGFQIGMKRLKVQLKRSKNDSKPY
UniProt Q92879, sequence (Q92879 whole entry, looked up): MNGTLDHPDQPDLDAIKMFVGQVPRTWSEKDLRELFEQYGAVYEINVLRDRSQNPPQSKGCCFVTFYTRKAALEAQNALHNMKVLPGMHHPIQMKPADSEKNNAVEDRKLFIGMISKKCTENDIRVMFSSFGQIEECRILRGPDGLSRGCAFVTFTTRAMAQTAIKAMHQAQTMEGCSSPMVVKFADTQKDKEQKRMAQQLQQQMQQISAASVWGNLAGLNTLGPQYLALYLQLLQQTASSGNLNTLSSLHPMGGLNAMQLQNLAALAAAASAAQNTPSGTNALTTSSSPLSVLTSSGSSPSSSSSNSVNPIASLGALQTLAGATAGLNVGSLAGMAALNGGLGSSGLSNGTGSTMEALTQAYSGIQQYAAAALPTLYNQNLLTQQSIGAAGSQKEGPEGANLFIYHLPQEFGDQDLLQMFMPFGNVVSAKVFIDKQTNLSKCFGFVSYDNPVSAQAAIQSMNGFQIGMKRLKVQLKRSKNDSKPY
UniProt Q9H257, sequence (Q9H257 whole entry, looked up): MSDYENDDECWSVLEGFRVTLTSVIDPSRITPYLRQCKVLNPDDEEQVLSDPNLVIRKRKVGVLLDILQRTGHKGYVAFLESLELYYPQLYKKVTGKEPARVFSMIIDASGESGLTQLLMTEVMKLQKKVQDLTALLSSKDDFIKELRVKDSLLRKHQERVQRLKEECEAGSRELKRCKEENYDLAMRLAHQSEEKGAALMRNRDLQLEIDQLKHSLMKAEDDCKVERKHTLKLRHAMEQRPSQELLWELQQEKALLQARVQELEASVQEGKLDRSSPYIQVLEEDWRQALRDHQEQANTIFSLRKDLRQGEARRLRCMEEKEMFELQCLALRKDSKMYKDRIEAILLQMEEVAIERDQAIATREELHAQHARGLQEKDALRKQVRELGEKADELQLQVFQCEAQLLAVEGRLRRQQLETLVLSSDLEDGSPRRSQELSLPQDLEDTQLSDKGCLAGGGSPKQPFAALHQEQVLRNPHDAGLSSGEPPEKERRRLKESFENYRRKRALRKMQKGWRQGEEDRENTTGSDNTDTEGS
UniProt Q14137, sequence (Q14137 whole entry, looked up): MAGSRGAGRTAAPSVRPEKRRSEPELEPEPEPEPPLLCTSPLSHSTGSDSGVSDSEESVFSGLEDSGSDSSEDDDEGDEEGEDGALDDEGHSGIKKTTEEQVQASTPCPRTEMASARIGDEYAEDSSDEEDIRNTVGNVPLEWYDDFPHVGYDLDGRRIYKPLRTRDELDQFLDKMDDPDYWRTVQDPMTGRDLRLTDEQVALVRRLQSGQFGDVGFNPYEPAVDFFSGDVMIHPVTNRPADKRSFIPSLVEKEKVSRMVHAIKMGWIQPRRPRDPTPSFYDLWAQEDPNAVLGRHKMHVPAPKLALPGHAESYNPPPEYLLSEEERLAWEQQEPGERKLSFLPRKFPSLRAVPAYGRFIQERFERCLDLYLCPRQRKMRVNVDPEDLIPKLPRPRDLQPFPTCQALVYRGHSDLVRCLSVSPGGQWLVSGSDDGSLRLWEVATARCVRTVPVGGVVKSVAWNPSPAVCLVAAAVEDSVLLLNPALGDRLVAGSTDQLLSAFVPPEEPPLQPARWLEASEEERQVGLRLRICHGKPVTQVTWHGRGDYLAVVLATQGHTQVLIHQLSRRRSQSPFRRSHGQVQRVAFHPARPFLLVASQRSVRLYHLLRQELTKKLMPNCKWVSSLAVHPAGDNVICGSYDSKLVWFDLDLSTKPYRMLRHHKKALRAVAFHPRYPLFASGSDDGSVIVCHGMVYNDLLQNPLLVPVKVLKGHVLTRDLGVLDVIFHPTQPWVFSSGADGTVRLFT
UniProt Q9NQS1, sequence (Q9NQS1 whole entry, looked up): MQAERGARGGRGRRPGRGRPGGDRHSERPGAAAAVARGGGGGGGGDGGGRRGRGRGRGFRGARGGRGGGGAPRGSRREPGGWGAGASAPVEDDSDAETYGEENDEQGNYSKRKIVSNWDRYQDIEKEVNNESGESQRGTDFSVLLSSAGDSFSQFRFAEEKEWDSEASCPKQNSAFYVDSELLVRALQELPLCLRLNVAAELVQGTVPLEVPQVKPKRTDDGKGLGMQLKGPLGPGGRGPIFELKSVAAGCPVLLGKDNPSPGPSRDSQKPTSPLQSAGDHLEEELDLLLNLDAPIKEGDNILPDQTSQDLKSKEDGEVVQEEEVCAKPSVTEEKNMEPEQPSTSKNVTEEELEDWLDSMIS
UniProt Q9Y6K0, sequence (Q9Y6K0 whole entry, looked up): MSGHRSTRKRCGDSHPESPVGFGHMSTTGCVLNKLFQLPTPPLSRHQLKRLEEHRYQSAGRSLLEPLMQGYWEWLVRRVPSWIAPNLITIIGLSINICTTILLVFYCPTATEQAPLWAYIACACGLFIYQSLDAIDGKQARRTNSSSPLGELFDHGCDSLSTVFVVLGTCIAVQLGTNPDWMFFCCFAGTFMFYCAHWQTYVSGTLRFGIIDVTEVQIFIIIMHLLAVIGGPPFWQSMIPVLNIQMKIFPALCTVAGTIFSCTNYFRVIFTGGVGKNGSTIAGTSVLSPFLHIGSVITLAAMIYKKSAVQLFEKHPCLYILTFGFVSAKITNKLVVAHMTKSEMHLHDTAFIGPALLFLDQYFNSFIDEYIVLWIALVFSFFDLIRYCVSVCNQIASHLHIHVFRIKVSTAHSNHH

On to “BOP1_Q14137_108_TTEEQVQASTPCPR (UniProt Q14137)”, for which the “probe-labelled cysteine peptide fold change” value (10 µM) was -0.185 and the “probe-labelled cysteine peptide fold change” value (50 µM) was -0.638.

For the target “CELF1_Q92879_119_CTENDIR (UniProt Q92879)”, the “probe-labelled cysteine peptide fold change” value is 0.0497 (10 µM) and 0.276 (50 µM).

Regarding “CARD9_Q9H257_402_ADELQLQVFQCEAQLLAVEGR (UniProt Q9H257)”, the “probe-labelled cysteine peptide fold change” value stood at 0.18 (10 µM) and 0.639 (50 µM).

On to “AVEN_Q9NQS1_169_EWDSEASCPK (UniProt Q9NQS1)”, for which the “probe-labelled cysteine peptide fold change” value is -0.857 (10 µM) and -2.39 (50 µM).

Regarding “CELF2_O95319_174_GCAFVTFSTR (UniProt O95319)”, the “probe-labelled cysteine peptide fold change” value reads like this: (10 µM) 0.0275; (50 µM) 0.0429.

Turning to “CBX4_O00257_185_EAPSPTCPDLGAK (UniProt O00257)”, the “probe-labelled cysteine peptide fold change” value (10 µM) is -0.129 and the “probe-labelled cysteine peptide fold change” value (50 µM) is -0.0437.

“BRD1_O95696_294_TDDDRWGHVVCALWIPEVGFANTVFIEPIDGVR (UniProt O95696)”: the “probe-labelled cysteine peptide fold change” value is, setting by setting: (10 µM) -0.0156; (50 µM) 0.0676.

For the target “CEPT1_Q9Y6K0_11+30_CGDSHPESPVGFGHMSTTGCVLNK (UniProt Q9Y6K0)”, the “probe-labelled cysteine peptide fold change” value is, setting by setting: (10 µM) -1.98; (50 µM) -2.17.

“CEP170_Q5SW79_30_EMIFVGRDDCELMLQSR (UniProt Q5SW79)”: the “probe-labelled cysteine peptide fold change” value runs as follows: (10 µM) -0.075; (50 µM) 0.0343.
